Screens from PubChem.
Most compounds without a hit are left out; they make up all but 17% or so of the library.
DT40 TDP1 CPT: qHTS for Inhibitors of human tyrosyl-DNA phosphodiesterase 1 (TDP1): qHTS in cells in presence of CPT | 420,000 tested, 12% active | chicken DT40 Tdp1-/-;hTDP1 cells + 20 nM CPT, ATP luminescence, 48 h | Potency, µM (top dose mostly 46.2 µM), inactives show at the highest dose activity change, negative = growth inhibition, most hits filed as inhibitors | AID 686979, 2013; also: % is scaled to controls: 0 for no effect and ±100 for the full control effect; nearly all actives have a fitted effect of over 55% in size
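Chicken DT40 Tdp1-/- cells stably complemented with human TDP1 were seeded at 400 cells/well in medium containing 20 nM camptothecin, exposed to pin-transferred compounds, and grown at 37 °C for at least 48 hr. Viability was read as ATP luminescence.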
TDP1 inh: qHTS Assay for Inhibitors of Tyrosyl-DNA Phosphodiesterase (TDP1); Tyrosyl-DNA phosphodiesterase 1 (Homo sapiens), Q9NUW8; recombinant TDP1, AlphaScreen DNA substrate cleavage; Potency, µM (top dose mostly 130 µM), for the others: top-dose activity change, negative = inhibition, most hits filed as inhibitors; 350,000 tested, 0.28% active; also: % is scaled to controls: 0 for no effect and ±100 for the full control effect; nearly all actives have a fitted effect of over 40% in size
Target sequence (Q9NUW8 whole entry, looked up): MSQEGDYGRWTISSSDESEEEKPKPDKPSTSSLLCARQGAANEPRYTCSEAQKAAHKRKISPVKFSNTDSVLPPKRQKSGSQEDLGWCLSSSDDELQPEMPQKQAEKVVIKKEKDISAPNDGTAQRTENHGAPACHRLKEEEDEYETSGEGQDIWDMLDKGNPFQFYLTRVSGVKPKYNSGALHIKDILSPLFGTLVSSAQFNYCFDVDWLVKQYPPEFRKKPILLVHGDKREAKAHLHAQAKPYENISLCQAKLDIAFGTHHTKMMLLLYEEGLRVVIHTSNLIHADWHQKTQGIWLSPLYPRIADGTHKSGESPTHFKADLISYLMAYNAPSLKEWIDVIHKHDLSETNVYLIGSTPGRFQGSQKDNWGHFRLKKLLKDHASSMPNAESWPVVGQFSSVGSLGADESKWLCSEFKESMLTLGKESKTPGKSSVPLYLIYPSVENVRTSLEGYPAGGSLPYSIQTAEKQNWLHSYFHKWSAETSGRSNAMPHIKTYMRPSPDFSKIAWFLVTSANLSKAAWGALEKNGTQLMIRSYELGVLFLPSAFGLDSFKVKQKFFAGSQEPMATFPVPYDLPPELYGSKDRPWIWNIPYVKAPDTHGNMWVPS
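Recombinant human Tdp1 (E. coli-expressed, 1 nM final) preincubated with compounds 15 min at room temperature, then 5'-biotin/3'-phosphotyrosine-FITC DNA substrate (15 nM final) added for 5 min. AlphaScreen beads (10 ug/ml final) added 10 min; cleavage lowers signal.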
ClpP mod: qHTS Assay for Activators of ClpP | 340,000 tested, 1.9% active | Potency, µM (titrated, usually from 57.5 µM), for the others: top-dose activity change, negative = active | purified B. subtilis ClpP, FRET peptide cleavage, 20 min | ATP-dependent Clp protease proteolytic subunit (Bacillus subtilis (strain 168)), P80244; active = well fitted falling curve with a large enough effect; inconclusive = small, poorly fitted or top-dose-only effect; inactive = no such curve, though single readings can be large or run the other way; also: the source files actives as falling curves though it sought activators and does not explain the sign; nearly all actives have a fitted effect of over 65% in size
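Purified B. subtilis ClpP, 10 microg/mL final in Tris/HCl pH8 with KCl, BSA, glycerol and Tween-20, cleaved an Abz/nitrotyrosine-quenched decapeptide. Fluorescence (ex 320, em 430) was read at 0 and 20 min at room temperature. Delta was normalized to 5.8 microM ADEP and DMSO/no-enzyme controls.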
TDP1 cell noCPT: qHTS for Inhibitors of human tyrosyl-DNA phosphodiesterase 1 (TDP1): qHTS in cells in absence of CPT; Potency, µM (series often up to 46.2 µM), for the others: at the top dose activity change, negative = growth inhibition, actives largely listed as inhibitors; 420,000 tested, 15% active; DT40 Tdp1-/- hTDP1 cells, no CPT, ATP luminescence, 48 h; also: % is scaled to controls: 0 for no effect and ±100 for the full control effect; nearly all actives have a fitted effect of over 55% in size
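Seeded 400 DT40-hTDP1 cells/well (vehicle DMSO, no 20 nM CPT); pinned compounds; ≥48 hr at 37 °C; CellTiter-Glo luminescence as viability measure.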
The depositor's hits bear a star; ? = inconclusive; / = no result given. Unless noted, calls follow the shape of the dose curve; as a rule, active = well fitted curve in the direction sought with a large enough effect; inconclusive = small, poorly fitted or top-dose-only effect, or another doubt; inactive = no such curve, though single readings can be large; an effect the other way counts as inactive or inconclusive. Potency is read from the fitted curve at half-maximal effect.

SMILES | DT40 TDP1 CPT | TDP1 inh | ClpP mod | TDP1 cell noCPT
COC(=O)C(Cc1ccc(O)cc1)NC(=O)Cn1cc(C)c(=O)[nH]c1=O (stereo unspecified) | -1.1% | / | -1.9% | -3.1%
COc1cc2c(cc1OC)C(c1cccc([N+](=O)[O-])c1)N(C(=O)c1ccc(F)cc1)CC2 (stereo unspecified) | 18.4µM* | 8.3% | 0.9% | 13µM*
CCc1nc(N2CCN(C(C)=O)CC2)c(C#N)c2c1COC(C)(C)C2 | -12.7% | 3.6% | 3.7% | -27.2%
Cc1cc2nc3ccc(=[N+](C)C)cc-3sc2cc1N | 1.16µM* | ? | 0.8% | 0.411µM*
Cc1cccc(-c2c3c(=O)n(C)c(=O)n(C)c3c3cnc4ccccc4n23)c1 | -12.4% | 1.1% | -15.7% | ?
O=C(O)COc1ccccc1/C=N/NC(=O)COc1ccc(-c2ccccc2)cc1 | 2.7% | 3.1% | / | 29.1µM*
COc1ccc(/C=C/C(=O)Oc2ccc(/C=N/NC(=O)COc3c(C)cccc3C)cc2)cc1 | / | 2.6% | / | /
O=S(=O)(c1cnc2ccccc2c1)N1CCN(c2nc(-c3cccs3)nc3ccccc23)CC1 | -25.8% | -2.8% | 4.1% | -21.4%
Fc1ccc(CNC(=S)Nc2ccccc2F)cc1 | -6.0% | 0.4% | -1.1% | -15.4%
FC(F)(F)c1ccc(CN2C[C@@H]3C(c4ccc(Cl)nc4)C4(c5ccccc5)CC3(C4)[C@H]2c2ccccc2)cc1 (stereo partly specified) | ? | 5.1% | -0.3% | ?
COC(=O)N1CCC2(CCCN(c3ncccn3)C2)CC1 | 5.7% | / | / | -12.5%
O=C(O)CNC(=O)c1ccc([N+](=O)[O-])cc1 | / | 17.8% | / | /
COC(=O)c1ccc(-c2ccc(OC)c([C@H]3[C@H]4C=CC[C@@H](C)[C@@H]4C(=O)N3Cc3ccccc3)c2)cc1 | 5.8µM* | 1.2% | 3.5% | 6.51µM*
COC(=O)/C=C/c1cccc(N(Cc2ccc(-c3ccc(N(C)C)cc3)cc2)C(=O)C2CCCCC2)c1 | / | 21.3% | / | /
CCOc1cc(N2CCOCC2)c(OCC)cc1NC(=O)C(C)Oc1ccccc1 (stereo unspecified) | ? | 0.8% | / | 13µM*
CN(C)c1ccc(C(O)Cc2nc3ccccc3n2C)cc1 (stereo unspecified) | -16.4% | / | -1.2% | 3.4%
CC12CC3(C)CC(C)(C1)CC(C(=O)NC(=S)N1CCCC1)(C2)C3 | ? | 6.2% | / | -26.6%
COCCCn1c(=O)c2ccccc2n2c(=S)[nH]nc12 | -1.8% | / | 4.2% | -2.8%
CCOC(=O)N1CCN(Cc2nc3cc(NC(=O)c4ccccc4[N+](=O)[O-])ccc3n2C(C)C)CC1 | 16.4µM* | 3.6% | -2.8% | 16.4µM*
CCN(CC)c1nc2c(S(=O)(=O)c3cccc(Cl)c3)nnn2c2ccsc12 | 8.2µM* | -2.6% | ? | 20.6µM*
C#CCNC(=O)C1=C[C@@H](c2cn(C(C)=O)c3ccccc23)C[C@@H](OCc2ccc(CO)cc2)O1 | 23.1µM* | 7.7% | -0.9% | 23.1µM*
CC(C)Cc1ccc(S(=O)(=O)N2CCCC2)cc1 | ? | -4.7% | -0.2% | ?
O=C(c1cc(-c2ccncc2)nc2ccccc12)N1CCN(c2ccccn2)CC1 | 8.91µM* | 6.1% | -3.2% | 11.2µM*
CN(Cc1ccccc1)c1ccc(/C=C/c2sc3ccccc3[n+]2C)cc1 | 0.0891µM* | / | 1.3% | 0.112µM*
CC(C)(C)c1cc(C(=O)N/N=C/c2ccc(O)cc2)n(-c2ccccc2)n1 | ? | 5.8% | 31.6µM* | ?
CCCCn1c(SCC(=O)N2CCOCC2)nc2ccccc2c1=O | -21.4% | -4.6% | / | -10.3%
CCOc1ccc(CN2CCN(Cc3cc4c(cc3Cl)OCO4)CC2CCO)cc1 (stereo unspecified) | ? | -2.4% | / | 16.4µM*
Cc1ccc(-c2nc3ccc(C)cn3c2Cc2ccccn2)cc1 | ? | / | 4.3% | 18.4µM*
